# Results: PubChem BioAssay (NCI)
# About 79,000 compounds went through this panel and 15% of them were active in at least one assay; those are over-represented in the sample as a whole. Unmarked numbers belong to inactive results. The source made the active and inactive calls. Rule as the data show it: active = growth inhibition above about 70%; inactive = the rest.
# Experiments:
# [1] = NCI Yeast Anticancer Drug Screen. Data for the rad52 strain (AID 147);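 also: 0% = growth of vehicle-treated control cultures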; settings: S. cerevisiae rad52 mutant growth inhibition, stronger effect = higher value
# How it was run: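 Yeast strain carrying a DNA damage repair alteration was exposed to test compounds. Growth inhibition was measured relative to vehicle-treated controls.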
# [2] = NCI Yeast Anticancer Drug Screen. Data for the wt1 strain (AID 149);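 also: 0% = growth of vehicle-treated wt1 cultures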; settings: S. cerevisiae wt1 strain (SPY 50644) growth inhibition, stronger effect = higher value
# How it was run: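 Measured: growth of wt1 yeast under compound versus vehicle treatment, reported as inhibition.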
# [3] = NCI Yeast Anticancer Drug Screen. Data for the rad50EPP+ strain (AID 151);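 also: 0% = growth of vehicle-treated control cultures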; settings: S. cerevisiae rad50 mutant strain, stronger effect = higher value
# How it was run: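 Yeast strain carrying rad50 alteration (rad50EPP+) exposed to compounds; growth inhibition measured relative to vehicle-treated controls.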
# [4] = NCI Yeast Anticancer Drug Screen. Data for the mgt1 strain (AID 153); settings: S. cerevisiae mgt1 mutant growth inhibition, stronger effect = higher value
# How it was run: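 Yeast mgt1 strain (DNA repair/cell-cycle alteration panel) exposed to compounds; growth inhibition measured relative to vehicle-treated controls.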
# [5] = NCI Yeast Anticancer Drug Screen. Data for the rad50 strain (AID 155);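 also: 0% = growth of vehicle-only cultures of the same strain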; settings: S. cerevisiae rad50 strain growth inhibition, stronger effect = higher value
# How it was run: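 Growth of the mutant yeast was measured after compound exposure and referenced to vehicle-treated cultures.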
# [6] = NCI Yeast Anticancer Drug Screen. Data for the mec2-1 strain (AID 157); settings: S. cerevisiae mec2-1 strain, stronger effect = higher value
# How it was run: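 mec2-1 yeast strain, carrying an alteration in DNA damage repair or cell cycle control, was exposed to compounds; growth inhibition was measured relative to vehicle-treated controls.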
# [7] = NCI Yeast Anticancer Drug Screen. Data for the rad14 strain (AID 159);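 also: 0% = growth of vehicle-treated control cultures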; settings: S. cerevisiae rad14 strain growth inhibition, stronger effect = higher value
# How it was run: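 Here, inhibition of yeast growth was measured after compound exposure, using a strain with a genetic defect in DNA damage repair and vehicle-treated cultures as the reference.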
# [8] = NCI Yeast Anticancer Drug Screen. Data for the sgs1 mgt1 strain (AID 161);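 also: 0% = growth of cultures given vehicle only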; settings: S. cerevisiae sgs1 mgt1 strain, stronger effect = higher value
# How it was run: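 Growth of a repair-deficient yeast mutant was monitored after compound treatment and expressed as inhibition relative to vehicle-treated cultures.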
# [9] = NCI Yeast Anticancer Drug Screen. Data for the CLN2oe strain (AID 163);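 also: 0% = growth of vehicle-only control cultures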; settings: S. cerevisiae CLN2oe strain, stronger effect = higher value
# How it was run: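 Yeast cells carrying a defined cell-cycle control alteration were exposed to test compounds. Growth inhibition was scored against vehicle-treated control cultures.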
# [10] = NCI Yeast Anticancer Drug Screen. Data for the cln2 rad14 strain (AID 165);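 also: 0% = growth equal to vehicle treated cultures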; settings: S. cerevisiae cln2 rad14 strain, stronger effect = higher value
# How it was run: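 Yeast carrying cln2 and rad14 alterations (cell cycle control and DNA damage repair) were exposed to compounds. Growth inhibition was measured against vehicle-treated controls.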
# [11] = NCI Yeast Anticancer Drug Screen. Data for the bub3 strain (AID 167); settings: S. cerevisiae bub3 mutant strain, stronger effect = higher value
# How it was run: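 Whole-cell yeast assay. The mutant strain was incubated with compounds, and growth inhibition was determined by comparison with vehicle-treated cells.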
# [12] = NCI Yeast Anticancer Drug Screen. Data for the wt2 strain (AID 169);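 also: 0% = growth of vehicle-treated yeast cultures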; settings: S. cerevisiae wt2 strain growth inhibition, stronger effect = higher value
# How it was run: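 Yeast cells were exposed to test compounds, and growth inhibition was measured relative to vehicle-treated controls.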
# [13] = NCI Yeast Anticancer Drug Screen. Data for the mlh1 strain (AID 171);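 also: 0% = growth of vehicle-treated control cultures of the same strain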; settings: S. cerevisiae mlh1 strain growth inhibition, stronger effect = higher value
# How it was run: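 Yeast carrying a defined genetic alteration in DNA damage repair or cell cycle control were exposed to test compounds. Growth inhibition was measured relative to vehicle-treated controls.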
# [14] = NCI Yeast Anticancer Drug Screen. Data for the sgs1 strain (AID 173);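 also: 0% = growth of vehicle-only control cultures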; settings: S. cerevisiae sgs1 mutant, stronger effect = higher value
# How it was run: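 Yeast mutant strains carrying defined defects in DNA damage repair or cell cycle control were exposed to test compounds. Growth inhibition was scored against vehicle-treated controls.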
# [15] = NCI Yeast Anticancer Drug Screen. Data for the mlh1 rad18 strain (AID 175); settings: S. cerevisiae mlh1 rad18 strain growth inhibition, stronger effect = higher value
# How it was run: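 Growth inhibition of the yeast strain was measured after compound exposure and expressed relative to vehicle-treated controls. The strain carries defined defects in DNA damage repair.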
# [16] = NCI Yeast Anticancer Drug Screen. Data for the rad18 strain (AID 177); settings: S. cerevisiae rad18 mutant growth inhibition, stronger effect = higher value
# How it was run: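 Yeast carrying a defined DNA damage repair alteration were exposed to compounds. Growth inhibition was expressed relative to vehicle-treated controls.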
# [17] = at 5.0 µM (retest, dose inferred, filed as 0.5)
# [18] = at 50.0 µM (retest, dose inferred, filed as 5.0)
smiles,measurement,setting,value
O=C1C=C(NCCc2cc(Br)c(O)c(Br)c2)C(=O)c2ncccc21,growth inhibition,[1]; at 1.2 µM,40%
same,growth inhibition,[1]; at 3.7 µM,50%
same,growth inhibition,[1]; at 11.0 µM,54%
same,growth inhibition,[1]; at 33.0 µM,89% (active)
same,growth inhibition,[1]; at 100.0 µM,94% (active)
same,growth inhibition,[2]; at 1.2 µM,17%
same,growth inhibition,[2]; at 3.7 µM,19%
same,growth inhibition,[2]; at 11.0 µM,27%
same,growth inhibition,[2]; at 33.0 µM,53%
same,growth inhibition,[2]; at 100.0 µM,95% (active)
same,growth inhibition,[3]; at 1.2 µM,23%
same,growth inhibition,[3]; at 3.7 µM,38%
same,growth inhibition,[3]; at 11.0 µM,49%
same,growth inhibition,[3]; at 33.0 µM,82% (active)
same,growth inhibition,[3]; at 100.0 µM,90% (active)
same,growth inhibition,[4]; at 1.2 µM,13%
same,growth inhibition,[4]; at 3.7 µM,15%
same,growth inhibition,[4]; at 11.0 µM,25%
same,growth inhibition,[4]; at 33.0 µM,69%
same,growth inhibition,[4]; at 100.0 µM,94% (active)
same,growth inhibition,[5]; at 1.2 µM,18%
same,growth inhibition,[5]; at 3.7 µM,24%
same,growth inhibition,[5]; [17],1%
same,growth inhibition,[5]; at 11.0 µM,44%
same,growth inhibition,[5]; at 33.0 µM,88% (active)
same,growth inhibition,[5]; [18],89% (active)
same,growth inhibition,[5]; at 50.0 µM,92.1% (active)
same,growth inhibition,[5]; at 100.0 µM,94% (active)
same,growth inhibition,[6]; at 1.2 µM,6%
same,growth inhibition,[6]; at 3.7 µM,21%
same,growth inhibition,[6]; [17],-5%
same,growth inhibition,[6]; at 11.0 µM,28%
same,growth inhibition,[6]; at 33.0 µM,69%
same,growth inhibition,[6]; [18],92% (active)
same,growth inhibition,[6]; at 50.0 µM,73.8% (active)
same,growth inhibition,[6]; at 100.0 µM,93% (active)
same,growth inhibition,[7]; at 1.2 µM,24%
same,growth inhibition,[7]; at 3.7 µM,21%
same,growth inhibition,[7]; at 11.0 µM,23%
same,growth inhibition,[7]; at 33.0 µM,82% (active)
same,growth inhibition,[7]; at 100.0 µM,93% (active)
same,growth inhibition,[8]; [17],4%
same,growth inhibition,[8]; [18],83% (active)
same,growth inhibition,[8]; at 50.0 µM,89.5% (active)
same,growth inhibition,[9]; at 1.2 µM,-5%
same,growth inhibition,[9]; at 3.7 µM,39%
same,growth inhibition,[9]; at 11.0 µM,41%
same,growth inhibition,[9]; at 33.0 µM,55%
same,growth inhibition,[9]; at 100.0 µM,90% (active)
same,growth inhibition,[10]; [17],21%
same,growth inhibition,[10]; [18],90% (active)
same,growth inhibition,[10]; at 50.0 µM,46.2%
same,growth inhibition,[11]; at 1.2 µM,-2%
same,growth inhibition,[11]; at 3.7 µM,-6%
same,growth inhibition,[11]; [17],12%
same,growth inhibition,[11]; at 11.0 µM,5%
same,growth inhibition,[11]; at 33.0 µM,68%
same,growth inhibition,[11]; [18],96% (active)
same,growth inhibition,[11]; at 50.0 µM,95.5% (active)
same,growth inhibition,[11]; at 100.0 µM,94% (active)
same,growth inhibition,[12]; at 1.2 µM,13%
same,growth inhibition,[12]; at 3.7 µM,15%
same,growth inhibition,[12]; at 11.0 µM,26%
same,growth inhibition,[12]; at 33.0 µM,67%
same,growth inhibition,[12]; at 100.0 µM,91% (active)
same,growth inhibition,[13]; at 1.2 µM,27%
same,growth inhibition,[13]; at 3.7 µM,27%
same,growth inhibition,[13]; at 11.0 µM,36%
same,growth inhibition,[13]; at 33.0 µM,82% (active)
same,growth inhibition,[13]; at 100.0 µM,96% (active)
same,growth inhibition,[14]; at 1.2 µM,28%
same,growth inhibition,[14]; at 3.7 µM,29%
same,growth inhibition,[14]; at 11.0 µM,43%
same,growth inhibition,[14]; at 33.0 µM,82% (active)
same,growth inhibition,[14]; at 100.0 µM,96% (active)
same,growth inhibition,[15]; [17],21%
same,growth inhibition,[15]; [18],95% (active)
same,growth inhibition,[15]; at 50.0 µM,91% (active)
same,growth inhibition,[16]; at 1.2 µM,55%
same,growth inhibition,[16]; at 3.7 µM,54%
same,growth inhibition,[16]; at 11.0 µM,75% (active)
same,growth inhibition,[16]; at 33.0 µM,91% (active)
same,growth inhibition,[16]; at 100.0 µM,95% (active)
